Rows were chosen to be rich in hits. Some 2.2% of all compounds tested hit in one or more screens of this group.
HDAC3 inh: human HDAC3 inhibition | hit rate 0.15% among 320,000 | O15379 | inhibition, % at 8.3 µM | recombinant HDAC3, fluorogenic peptide/trypsin coupled, fluorescence; in the data active = inhibition above about 26%, passing the limit was not always enough; inconclusive = no clear call, values can overlap the other calls
SUMO Mot1 rescue: SUMOylation pathway inhibition by Mot1-301 growth rescue. growth rescue, % at 18.8 µM. AID 2716. S. cerevisiae Mot1-301 growth rescue, ATP luminescence, 38.5C; percent above DMSO median, 100 means doubled. hit rate 1% among 320,000;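 active = every valid replicate shows activation above 250% relative to neutral control wells; inactive = the rest, any valid replicate at or below 250%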
GASC-1 inh: blocks human GASC-1 demethylase activity | GST-JMJD2C(1-420) H3K9me3 demethylation, DELFIA europium | inhibition, % at 2.35 µM | hit rate 0.069% among 330,000;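 active = more than half of a compound's replicate wells show inhibition beyond 50%, single wells judged on their own value; inconclusive = some, but no more than half, of replicates pass 50% inhibition; inactive = no replicate passes 50% inhibition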;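 also: signal counts dimethyl H3K9 product captured on neutravidin plate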
PvdQ inh: blocks Pseudomonas aeruginosa PvdQ acylase activity; purified PvdQ acylase, fluorescence plate reader; hit rate 0.063% among 340,000; inhibition, % at 10 µM; in the data active = inhibition above about 30%, passing the limit was not always enough; inconclusive = no clear call, values can overlap the other calls
PHOSPHO1 inh: PHOSPHO1 (human) inhibition. recombinant PHOSPHO1, absorbance phosphatase assay. Q8TCT1. AID 1565. inhibition, % at 13.3 µM. hit rate 1.1% among 290,000; in the data active = inhibition above about 60%
Target sequence (Q8TCT1 whole entry, looked up): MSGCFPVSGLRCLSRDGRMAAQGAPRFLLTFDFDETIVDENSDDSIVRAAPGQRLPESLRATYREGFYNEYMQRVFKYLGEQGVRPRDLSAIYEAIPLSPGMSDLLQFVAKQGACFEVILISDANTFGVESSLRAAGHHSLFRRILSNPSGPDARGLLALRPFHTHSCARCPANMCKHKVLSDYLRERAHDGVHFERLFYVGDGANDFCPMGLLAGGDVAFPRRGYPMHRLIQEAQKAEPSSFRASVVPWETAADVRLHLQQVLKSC
p-CIP stab down: compounds decreasing mouse p/CIP protein stability; decrease of EGFP signal, % at 10 µM; Q05BA5; F442A p/CIP-EGFP cells, EGFP fluorescence, 16 h; hit rate 0.01% among 290,000;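 active = EGFP signal decrease of at least 30% at 10 µM or well 3 SD below plate mean, unless failing retest; inactive = the rest, including hits failing retest or dose response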
Yeast Mot1 SUMO: inhibits SUMO pathway, affecting Mot1-301 yeast growth | shares compounds with SUMO Mot1 rescue | S. cerevisiae Mot1-301 galactose growth, ATP luminescence, 24 h; -100 = growth of slx-deleted rescue strain | growth activity, percent, % at 42 µM | 2,300 tested, under 10 active | AID 493004;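 active = Signal drops as the depositor expects, and the fitted half-maximal dose is no more than ten times the top valid tested dose; inconclusive = Poor fit, or a flat curve whose signal drops by 30% to 70%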;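 also: more negative values mean stronger growth rescue toward the control strain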
Numbers stand for hits; - = inactive; ? = inconclusive; . = no result given.

SMILES	HDAC3 inh	SUMO Mot1 rescue	GASC-1 inh	PvdQ inh	PHOSPHO1 inh	p-CIP stab down	Yeast Mot1 SUMO
O=S(=O)(NCCC1=CCCCC1)c1ccccc1Cl	-	-	-	-	.	.	.
COc1ccc(N(C(=O)c2ccco2)C(C(=O)NC2CCCCC2)c2ccccc2)cc1 (stereo not drawn)	-	693.6	-	-	.	.	-
Cn1cc2cc([N+](=O)[O-])ccc2n1	-	-	-	-	-	-	.
O=C(CSc1nnc(COc2ccccc2Cl)o1)NC(=O)NC1CCCC1	-	392	-	-	-	-	-
CCC(=O)Nc1nnc(SCC(=O)NCC2CCCO2)s1 (stereo not drawn)	-	-	-	-	-	-	.
O=C(CSc1nc(-c2ccc(F)cc2)cc(C(F)(F)F)n1)NCc1ccco1	-	-	-	-	-	-	.
CCc1cc(/C(Cc2ccccn2)=N\O)c(O)cc1O	-	486	-	-	-	-	-
CCCCN1CC(=O)N2[C@H]3c4ccc(OC)cc4OC[C@@H]3[C@H](C(=O)OCC)[C@]2(C)C1=O	-	-	-	-	.	.	.
CCn1c(Cc2ccccc2)nnc1SCC(=O)Nc1nccs1	-	-	-	-	-	-	.
CSc1nncc(/C(C)=N\Nc2cccc(C)c2)n1	-	365.8	-	-	-	-	-
Oc1c(C(c2ccccc2Cl)N2CCCC2)ccc2cccnc12 (stereo not drawn)	-	-	-	-	-	-	.
CC(=O)Oc1cccc(N2C(=O)c3ccc(C(=O)Nc4c[nH]c(=O)[nH]c4=O)cc3C2=O)c1	-	553.9	-	-	-	-	-
COc1ccccc1CN(C)C(=O)c1ccc2c(c1)NC(=O)CS2	-	-	-	-	-	-	.
CC(SC#N)C(=O)C12CC3CC(CC(C3)C1)C2 (stereo not drawn)	-	386.4	-	-	-	-	-
CC(=O)Nc1ccc(NS(=O)(=O)c2ccccc2)cc1	-	.	-	-	-	-	.
CC1(C)C(C=C(Cl)Cl)C1C(=O)OCc1cccc(Oc2ccccc2)c1 (stereo not drawn)	-	463	.	-	.	.	-
CC(C)=CCN1CCN(Cc2cnc(C)s2)CC1CCO (stereo not drawn)	-	-	-	-	-	-	.
CC(NC(=O)OCc1ccccc1)C(=O)N1CC(O)CC1C(=O)O (stereo not drawn)	.	451	-	-	-	-	-
CC(C)(C)OC(=O)NCCc1n[nH]c(=S)o1	-	-	-	.	-	-	.
N#C/C(=C/Nc1ccccc1F)S(=O)(=O)c1ccc(Cl)cc1	-	-	-	-	-	-	.
COc1ccc(-c2nnc(SCC(=O)c3cc(C)n(Cc4cccs4)c3C)o2)cc1	-	-	-	-	-	-	.
